Out of some 2,300 compounds screened, about 350 (15%) were called active. Only a sample is shown. Measured potencies and affinities stand elsewhere. Values without a mark were called inactive. The rule behind the calls is not given here.
test: HepG2 cell cytotoxicity, dose response, cytotoxicity control for non-replicating M. tuberculosis project (AID 489018); conditions: series mostly up to 20 µM; viability: at the top concentration;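 note: HepG2 human liver cells; 100% = vehicle-treated cells and 0% = background signal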

SMILES	viability
Clc1cccc(OCCN2CCN(CCOc3cccc(Cl)c3)CC2)c1	88.1%
OCC1(CCOc2ccccc2)CCN(Cc2cc(Cl)ccc2O)CC1	117%
COc1ccc(C2(O)CCN(CCCCOc3ccccc3)CC2)cc1	94.8%
CC(C)Cn1c(N)c(C(=O)COC(=O)c2cnc(Cl)c(Cl)c2)c(=O)n(C)c1=O	102%
O=C(Oc1cccnc1)c1ccc(Cl)c(Cl)c1	103%
CC(=O)c1ccc(-n2cc(-c3ccc(C(C)(C)C)cc3)[n+]3c2SCCC3)cc1	100%
Cn1c(=O)c(Oc2ccc(F)cc2)c(O)c2ccccc21	95.5%
O=C(Nc1nccs1)c1ccc(COc2ccc(Cl)cc2)o1	98.2% [at 5 µM]
COc1cccc(COC(=O)CCNC(=O)c2ccc(Cl)cc2)c1OC	106%
O=C(Oc1ccccc1)c1ccc(COC(=O)c2cnccn2)cc1	99.2%
CCCC(=O)N1CCC(Cc2ccccc2)CC1	120%
NC1=NC[C@H](Cc2ccccc2)N1CCCCC1CCCCC1	96.8% [at 5 µM]
Cc1ccc(NC(C)C(=O)N/N=C/c2ccc([N+](=O)[O-])s2)cc1 (configuration not stated)	82.1%
Cc1ccc(NC(CC(=O)c2ccccc2)C(=O)O)cc1Cl (configuration not stated)	99.8%
COc1ccc2cc(C(=O)C3CCCN(Cc4ccccn4)C3)ccc2c1 (configuration not stated)	74.4%
CC(NC(=O)OCc1ccccc1)c1ccccc1 (configuration not stated)	96%
CC(C)COc1ccc(C(=O)CCN2CCCCC2)cc1	94.7%
CCOc1ccc(C(=O)CCN2CCCCCC2)cc1	106% [at 5 µM]
COc1ccc(C(=O)CCN2CCCCCC2)cc1	95%
CC(CN1CCOCC1)OC(=O)c1ccc2c(c1)OCCO2 (configuration not stated)	95.4%
CC(CN1CCOCC1)OC(=O)c1ccc(Br)cc1 (configuration not stated)	80%
CC(=O)c1cc2c(ccc3ccccc32)oc1=O	99.2% [at 5 µM]
Cc1c([N+](=O)[O-])cnc(Sc2ccccc2)c1[N+](=O)[O-]	97.7%
O=C(C/C=N\OCc1ccc([N+](=O)[O-])cc1)Nc1ccccc1	99%
Cc1nnc(N/N=C/c2cccc(OCc3ccc(Cl)c(Cl)c3)c2)n1N	83.2%
O=C(CN1CCC(NC(=O)c2cccc(F)c2)CC1)Nc1ccc(Br)cc1	96.4% [at 5 µM]

SMILES	viability
COc1cccc(NC(=O)c2cnc(SC)nc2)c1	106%
CCOC(=O)c1c(C)nc2c3ccccc3ccn12	101% [at 5 µM]
COC(=O)c1ccc(N2CCN(CCNC(=O)Nc3ccc(OC)cc3)CC2)cc1	104%
COC(=O)COc1ccc2c(=O)c(Oc3ccccc3)c(C)oc2c1	98%
O=C(CCN1CCCCCC1)c1ccccc1	105%
O=C(CCSc1ccccc1)N1CCCC1	86%
O=C(Nc1nc(-c2cc(F)ccc2F)cs1)c1ccccn1	107% [at 5 µM]
Cc1cnc(NC(=O)c2ccccn2)s1	83.2%
Cc1ccc2nc(NC(=O)c3ccccn3)sc2c1	91.4%
O=C(Nc1nccs1)c1ccccn1	97%
CC1=C(/C=C/C(C)=N\NC(=O)c2ccncc2)C(C)(C)CCC1	84.7%
O=C(COC(=O)COc1ccc(Nc2ccccc2)cc1)NCc1ccco1	103% [at 5 µM]
O=C(COc1ccccc1)Nc1nnc(-c2ccc(Cl)cc2)o1	105%
CC(C)Cc1cc(C(=O)Nc2ccc(F)cc2F)no1	99.7%
O=C(Nc1c(F)cc(F)cc1Br)c1cc(-c2ccccc2)on1	101%
O=C(N/N=C\c1ccc([N+](=O)[O-])s1)C1COc2ccccc2O1 (configuration not stated)	96.5%
CCn1ccc(C(=O)Nc2cccc(Cl)c2)n1	111% [at 5 µM]
O=C(CCSc1nnc(-c2ccncc2)o1)Nc1cccc(Cl)c1	95.7%
Cc1noc2ncnc(Sc3ccc(Br)cc3)c12	99.2%
O=c1cc(-c2ccccc2Cl)oc2c([N+](=O)[O-])c(O)cc(O)c12	80.7%
O=C1C=C(Nc2ccc(F)cc2)c2ccccc2C1=O	96.4% [at 5 µM]
CCOC(=O)c1ccc(NC2=CC(=O)C(=O)c3ccccc32)cc1	92.8%
CCN(CC)S(=O)(=O)c1ccc(C(=O)OCn2nnc3ccccc3c2=O)cc1	91.7%
O=c1cc(-c2ccccc2Cl)oc2ccc([N+](=O)[O-])c(O)c12	87.9%
CCC/C(=N\NC(=O)c1ccco1)c1ccc(Cl)s1	103% [at 5 µM]
CCCc1cc(C(=O)Nc2ccccc2SC)no1	111%

SMILES	viability
Cc1ccc(C(=O)N/N=C\c2ccc([N+](=O)[O-])s2)cn1	77.5%
Cc1cc(C(=O)N/N=C/c2ccc([N+](=O)[O-])s2)n[nH]1	78.5%
Cc1cc(C)n(CC(=O)N/N=C/c2ccc([N+](=O)[O-])s2)n1	73.2%
O=c1oc(/C=C/c2ccc([N+](=O)[O-])s2)nc2ccccc12	111%
CCOC(=O)c1cc(-c2csc(COc3ccccc3)n2)on1	104%
O=C(N/N=C\C=C\c1ccco1)c1cncc(Br)c1	87%
CS(=O)(=O)Nc1cccc2cccnc12	76%
Cc1cc(C)n2nc(S(=O)(=O)Nc3c(Cl)cccc3Cl)nc2n1	93.4%
O=C(OCc1nnc(-c2ccccc2)o1)c1cc([N+](=O)[O-])ccc1Cl	106%
O=c1c2cc(Cl)ccc2nc(-c2ccccc2Cl)n1O	89.7%
CCOC(=O)c1ccc(COC(=O)c2ccc(-c3nnc(-c4ccccc4)o3)cc2)o1	87.1%
Cc1cc(OCCCCn2ccnc2)cc(C)c1Cl	79.8%
O=C(c1ccc([N+](=O)[O-])cc1[N+](=O)[O-])N1CCc2ccccc21	94.7%
Cc1ccc(S(=O)(=O)CCC(=O)Nc2nc(-c3ccncc3)cs2)cc1	88%
CC(/C=C/c1ccccc1F)=N\NC(=O)c1ccccc1	85.1%
O=C1c2ccccc2CC1Sc1nnc(-c2ccncc2)o1 (configuration not stated)	93.4%
O=S1(=O)C=C(Sc2nc3cc(Cl)ccc3o2)c2ccccc21	97.2% [at 5 µM]
O=C(O)c1[nH]c(=O)[nH]c(=O)c1F	82.3%
CC1=NN(c2ccccc2)C(=O)C1C(=O)c1ccccc1 (configuration not stated)	104%
Nc1nc2ccccc2n1C(=O)c1ccc(F)cc1	93.2%
OC(COc1ccccc1Cl)CN1CCN(CC(O)COc2ccccc2Cl)CC1 (configuration not stated)	82.6%
O=C(COc1ccccc1)NCCSCc1ccc(Cl)cc1	93.8%
C=CCc1ccc(OCC(O)CN2CCN(Cc3ccc(Cl)cc3)CC2)c(OC)c1 (configuration not stated)	79.2%
CCC(=O)Nc1nc2ccccc2n1Cc1ccccc1	73.6%
O=C(Nc1ncc([N+](=O)[O-])s1)c1ccc2c(c1)OCO2	70.5%
